Test results taken from the supplement of paper PMC8728848.
Shown is part of a subset that was picked to be rich in the strongest signals.

Key:
Assay in all cases: glycan array binding signal (z-score within array); higher = stronger binding
Conditions in all cases: glycan notation: IUPAC condensed, linker removed
[1] = biological target: Glc(a1-3)Glc(a1-3)Glc(a1-3)Glc(a1-3)Glc
In short: (§1)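 Negative Z-scores can be read as non-binding. The Z-score is calculated within each array and then averaged across arrays of one protein sequence at different concentrations or buffers and across linkers. Arrays, 3228 in all, were curated from the Consortium for Functional Glycomics database and kept only where the protein sequence was available.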

[2] = biological target: Glc(a1-3)Glc(a1-3)Glc(a1-3)Glc(a1-3)Glc(a1-3)Glc(a1-3)Glc(a1-3)Glc(a1-3)Glc(a1-3)Glc(a1-3)Glc(a1-3)Glc
In short: as §1

[3] = biological target: Glc(b1-2)Glc(b1-2)Glc(b1-2)Glc
In short: as §1

[4] = biological target: Glc(b1-2)Glc(b1-2)Glc(b1-2)Glc(b1-2)Glc(b1-2)Glc(b1-2)Glc(b1-2)Glc(b1-2)Glc
In short: as §1

[5] = biological target: Glc(b1-3)Glc(b1-3)Glc(b1-3)Glc(b1-3)Glc(b1-3)Glc(b1-3)Glc(b1-3)Glc(b1-3)Glc(b1-3)Glc(b1-3)Glc(b1-3)Glc
In short: as §1

[6] = biological target: Glc(b1-3)Glc(b1-3)Glc(b1-3)Glc(b1-3)Glc(b1-3)Glc(b1-3)Glc(b1-3)Glc(b1-3)Glc(b1-3)Glc(b1-3)Glc(b1-3)Glc(b1-3)Glc
In short: as §1

[7] = biological target: Glc(b1-3)Glc(b1-3)[Glc(b1-6)]Glc(b1-3)Glc(b1-3)Glc(b1-3)Glc(b1-3)Glc(b1-3)Glc(b1-3)Glc
In short: as §1

Glc(b1-4)Glc(b1-4)Glc = biological target: Glc(b1-4)Glc(b1-4)Glc
In short: as §1

[8] = biological target: Glc(b1-4)Glc(b1-4)Glc(b1-4)Glc(b1-4)Glc(b1-4)Glc(b1-4)Glc(b1-4)Glc
In short: as §1

[9] = biological target: Glc(b1-6)Glc(b1-6)Glc(b1-6)Glc
In short: as §1

[10] = biological target: Xyl(b1-4)Xyl(b1-4)Xyl(b1-4)Xyl(b1-4)Xyl(b1-4)Xyl
In short: as §1

[11] = biological target: Glc(a1-3)Glc(a1-3)Glc(a1-3)Glc
In short: as §1

[12] = biological target: Glc(a1-4)Glc(a1-4)Glc(a1-4)Glc(a1-4)Glc(a1-4)Glc(a1-4)Glc(a1-4)Glc(a1-4)Glc(a1-4)Glc
In short: as §1

[13] = biological target: Glc(b1-3)Glc(b1-3)Glc(b1-3)Glc(b1-3)Glc(b1-3)Glc
In short: as §1

[14] = biological target: Glc(b1-3)Glc(b1-3)Glc(b1-3)Glc(b1-3)Glc(b1-3)Glc(b1-3)Glc(b1-3)Glc(b1-3)Glc(b1-3)Glc(b1-3)Glc
In short: as §1

[15] = biological target: Glc(b1-4)Glc(b1-4)Glc(b1-4)Glc(b1-4)Glc(b1-4)Glc(b1-4)Glc
In short: as §1

Gal(a1-3)GalNAc = biological target: Gal(a1-3)GalNAc
In short: as §1

Gal(a1-4)Gal(b1-4)Glc = biological target: Gal(a1-4)Gal(b1-4)Glc
In short: as §1

[16] = biological target: Gal(b1-3)GalNAc(b1-4)Gal(b1-4)Glc
In short: as §1

[17] = biological target: Gal(b1-4)GalNAc(a1-3)[Fuc(a1-2)]Gal(b1-4)GlcNAc
In short: as §1

[18] = biological target: Gal(b1-4)GlcNAc(b1-3)[Gal(b1-4)GlcNAc(b1-6)]GalNAc
In short: as §1

[19] = biological target: Gal3S(b1-3)[Fuc(a1-4)]GlcNAc
In short: as §1

Gal6S(b1-4)Glc6S = biological target: Gal6S(b1-4)Glc6S
In short: as §1

Glc(a1-4)Glc = biological target: Glc(a1-4)Glc
In short: as §1

[20] = biological target: GlcNAc(b1-2)Gal(b1-3)GalNAc
In short: as §1

[21] = biological target: Neu5Ac(a2-3)[GalNAc(b1-4)]Gal(b1-4)Glc
In short: as §1

[22] = biological target: Neu5Ac(a2-6)Gal(b1-4)GlcNAc(b1-3)Gal(b1-4)[Fuc(a1-3)]GlcNAc(b1-3)Gal(b1-4)[Fuc(a1-3)]GlcNAc
In short: as §1

[23] = biological target: Neu5Ac(a2-8)Neu5Ac(a2-8)Neu5Ac(a2-3)Gal(b1-4)Glc
In short: as §1

[24] = biological target: Neu5Gc(a2-3)Gal(b1-3)GlcNAc
In short: as §1

[25] = biological target: Neu5Gc(a2-3)Gal(b1-4)[Fuc(a1-3)]GlcNAc
In short: as §1

B1: laminarinase (Bacillus halodurans), Q9KBL8 (protein)
chain: EETIELEGEVIPARLLSTKVKALNYDDYHNVLIDRCVEGGESIRGLGDGSWIAFHDINLEQPTNLLTVRAANENKQAVLEIRADRVDGPLVSQSVIPPTGGLQAWTTVTAQVNGETSEIRDLYLVFKGEFQLSWFSFS
[1]
  glycan array binding signal (z-score): -0.688
[2]
  glycan array binding signal (z-score): -0.654
[3]
  glycan array binding signal (z-score): 0.121
[4]
  glycan array binding signal (z-score): 2.57
[5]
  glycan array binding signal (z-score): 2.38
[6]
  glycan array binding signal (z-score): 2.46
[7]
  glycan array binding signal (z-score): 2.85
Glc(b1-4)Glc(b1-4)Glc
  glycan array binding signal (z-score): -0.573
[8]
  glycan array binding signal (z-score): -0.428
[9]
  glycan array binding signal (z-score): -0.324
[10]
  glycan array binding signal (z-score): -0.466

B2: Lam16A (Thermotoga maritima), Q9WXN1 (protein)
chain: EQINNGTFDEPIVNDQANNPDEWFIWQAGDYGISGARVSDYGVRDGYAYITIADPGTDTWHIQFNQWIGLYRGKTYTISFKAKADTPRPINVKILQNHDPWTNYFAQTVNLTADWQTFTFTYTHPDDADEVVQISFELGEGTATTIYFDDVTVSPQ
[11]
  glycan array binding signal (z-score): -0.373
[12]
  glycan array binding signal (z-score): -0.363
[13]
  glycan array binding signal (z-score): 1.79
[14]
  glycan array binding signal (z-score): 3.64
[5]
  glycan array binding signal (z-score): 4.46
[6]
  glycan array binding signal (z-score): 4.88
[15]
  glycan array binding signal (z-score): -0.373

B3: IRp60B (Homo sapiens), Q9UGN4-3 (protein)
chain: MWLPWALLLLWVPAGDHSELSQNPKQAATQSELHYANLELLMWPLQEKPAPPREVEVEYSTVASPREELHYASVVFDSNTNRIAAQRPREEEPDSDYSVIRKT
Gal(a1-3)GalNAc
  glycan array binding signal (z-score): 0.074
Gal(a1-4)Gal(b1-4)Glc
  glycan array binding signal (z-score): 5.38
[16]
  glycan array binding signal (z-score): 2.68
[17]
  glycan array binding signal (z-score): -0.378
[18]
  glycan array binding signal (z-score): 4.42
[19]
  glycan array binding signal (z-score): 4.5
Gal6S(b1-4)Glc6S
  glycan array binding signal (z-score): -0.421
Glc(a1-4)Glc
  glycan array binding signal (z-score): -0.26
[20]
  glycan array binding signal (z-score): -0.44
[21]
  glycan array binding signal (z-score): -0.323
[22]
  glycan array binding signal (z-score): 1.2
[23]
  glycan array binding signal (z-score): 1.18
[24]
  glycan array binding signal (z-score): -0.475
[25]
  glycan array binding signal (z-score): -0.107
